Records with an inconclusive call do not appear. Entries that show only a call come without a potency. The source made the active and inactive calls. The call rests on the fitted dose curve; in most records, active means well fitted activation curve with a large enough effect; inconclusive means small, poorly fitted or top-dose-only effect; inactive means no such curve, though single readings can be large or run the other way.
Assay: qHTS Assay for Identifying a Potential Treatment of Ataxia-Telangiectasia: Secondary assay (no NCS) hit validation;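 further: phosphorylated KAP1 signal as a proxy for ATM-like kinase activity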
Settings: A-T patient fibroblasts, AlphaLISA, no DNA damage added, 90 min; series mostly up to 76.9 µM
Text: NIH Chemical Genomics Center [NCGC]
NIH Molecular Libraries Probe Centers Network [MLPCN]
Assay Submitter (PI): Wei Zheng and Yosef Shiloh
Ataxia-telangiectasia (A-T) is a devastating and progressive disease for which, there is no cure. Although A-T is a multisystem disease, it is stereotyped characterized by its neurological symptoms such as truncal ataxia, due to cerebellar cortical degeneration of the Purkinje and granule cells. Other symptoms of A-T are telangiectasias (dilated blood vessels), primary immunodeficiency, marked sensitivity to ionizing radiation (IR), chromosomal instability and predisposition to cancer.
The underlying genetic cause of A-T is null mutations in the ATM (A-T mutated) gene. ATM is a nuclear serine/threonine kinase that functions as a master regulator of the cellular responses to double strand breaks (DSBs) in the DNA. Upon activation by DSBs, ATM phosphorylates a plethora of downstream targets, including KAP-1 on […]. KAP-1 phosphorylation occurs shortly in response to DSBs and mediates global chromatin relaxation, which facilitates DSB repair. To screen for small molecules that will compensate for the loss of ATM in cells derived from A-T patients, we monitored KAP-1 phosphorylation as a readout for ATM-like activity using an AlphaLISA assay. This secondary assay omits NCS, which creates double-stranded DNA breaks.
Step,Parameter,Value,Description
1. Cell Plating, 3 ul, 500 cells/well in OPTI-MEM, 1% FBS, 1% Pen/Strep
3. Library compounds, 23 nl, 76.7 - 0.61uM dilution series final concentration
4. Incubation, 60 min, 37C, 5% CO2, 95% humidity
6. Incubation, 30 min, 37C, 5% CO2, 95% humidity
7. Reagent, 1 ul, Premixed detection reagents and lysis buffer
8. Reagent, 1 ul, 0.6% Antifoam A
9. Incubation, 6 hr, 25C, 95% humidity
10. Readout, EnVision, EnVision plate reader. AlphaScreen 1536-well protocol
Cells were plated using medium-binding white solid-bottom tissue culture treated Kalypsys plates. Multidrop dispense of 3 uL of F2112 (hTERT immortalized A-T patient fibroblast cells). Detection reagent and lysis buffer was 3.75nM Rab-a-pKAP1 antibody bound to 75 ng/ul AlphaScreen SA donor bead, 3.75 nM Biot-M-a-KAP1 antibody bound to AlphaLISA protein A acceptor bead, 0.5x protease inhibitor cocktail and 0.25x PerkinElmer lysis buffer. EnVision protocol for 1536-well AlphaScreen read (30ms excitation, 100ms read), about 10 min/plate.
Potency means the concentration at half of the fitted maximal effect.

Compound	Potency
CCOc1ccc(C(=O)NC(=S)Nc2cccnc2)cc1[N+](=O)[O-]	inactive
CC(=O)/C(N=Nc1nc2c([nH]1)c(=O)n(C)c(=O)n2C)=C(\C)O	inactive
Cc1ccc(C2(C)NC(=O)N(CC(=O)Nc3ccccc3N3CCCC3)C2=O)cc1 (stereo not given)	inactive
COc1cc(/C=C2\CCOC2=O)cc(OC)c1OC	inactive
COc1ccc(Oc2ncnc3c2oc2ccc(Br)cc23)cc1	inactive
CC(C)(C)C1CCC2(CC1)SCC(=O)N2c1ccccc1 (stereo not given)	inactive
O=C(O)c1ccc(/C=C/c2nc3ccccc3c(=O)[nH]2)cc1	inactive
COc1cccc(C2C(C(N)=O)=C(C)Nc3nc(CCCO)nn32)c1 (stereo not given)	inactive
Nc1nc2ccccc2cc1-c1cccs1	inactive
COc1ccc(C(CNC(=O)C(Cc2ccccc2)NC(N)=O)N(C)C)cc1 (stereo not given)	inactive
OC1(CC#CCN2CCCCC2)c2ccccc2-c2ccccc21	inactive
N#Cc1c(-c2ccccc2)cc(-c2ccccc2)[nH]c1=O	inactive
COc1cccc(CNCc2ccc(OC)c3ccccc23)c1OC	inactive
COc1cc(/C=C2\SC(=S)N(C(C(=O)O)c3ccccc3)C2=O)ccc1O (stereo not given)	inactive
CC(=O)c1ccc([N+](=O)[O-])c(CS(=O)(=O)c2ccc(Cl)cc2)c1	inactive
CCN(CC)S(=O)(=O)c1ccc(Cl)c(NC(=O)CCCCl)c1	inactive
CC(=O)Nc1ccc(NC(=O)CSc2nnnn2-c2ccc(F)cc2)cc1	inactive
O=C(c1nn2c(C(F)(F)F)cc(-c3ccc(F)cc3)nc2c1Cl)N1CCOCC1	inactive
O=C(N/N=C/c1ccncc1)c1ccc(COc2cccc3cccnc23)cc1	inactive
Cc1ccc2c(c1)C(=O)CC(O)(C(F)(F)F)O2 (stereo not given)	inactive

Compound	Potency
C(=N\Nc1ccccn1)/c1c[nH]c2ccccc12	inactive
COc1ccc(CNC(=O)CN2C(=O)CSc3ccc(S(=O)(=O)N4CCOCC4)cc32)c(OC)c1	inactive
CCC(=O)NC1=C(Cl)C(=O)C(NC(=O)CC)=C(Cl)C1=O	inactive
CCOC(=O)N1CCN(c2nc(N(c3ccccc3)c3ccccc3)nc(-n3ccnc3)n2)CC1	inactive
O=C(OCCc1cc2ccccc2c(=O)o1)c1cccc(Br)c1	inactive
COc1ccccc1[C@H]1C(c2cccc(Cl)c2)=NN(c2ccccc2)[C@@H]1CO	inactive
CCOC(=O)C1=C(C)N(c2ccc(OC)cc2)C(=O)/C1=C\c1ccc(O)c(OCC)c1	inactive
CCN(CC)c1ccc2cc(-c3nc4ccccc4[nH]3)c(=O)oc2c1	inactive
CNC(=S)N(CCc1c(C)[nH]c2ccc(Cl)cc12)Cc1cccnc1	inactive
Cc1ccccc1S(=O)(=O)Oc1ccc2ccc(O)cc2c1	inactive
Cc1cc(C)c2c(Cn3ccnc3)cc(=O)oc2c1	inactive
CN(C)C(=O)c1nc2ccc(Cl)cn2c1CNCc1cccc(OC(F)(F)F)c1	inactive
COC(=O)Cn1ccc2cc(S(=O)(=O)N3CCCCC3)ccc21	inactive
CN(CCc1ccccn1)C(=O)c1cc(COc2ccc(F)cc2F)on1	inactive
CC(C)(CN1CCN(c2ccccc2)CC1)NS(=O)(=O)c1ccccc1	inactive
CCOC(=O)Cn1c(-c2ccccc2)cc(SC)c(C#N)c1=O	inactive
Cc1ccc(C(=O)Nc2sc3c(c2C(=O)O)CCCCC3)o1	0.232 µM (active)
CCCN1C2CCCC1CC(NC(=S)Nc1cccc(C)c1C)C2 (stereo not given)	inactive
CCOC(=O)N1CCC(NC(=O)C2CCN(S(=O)(=O)c3cccc4cccnc34)CC2)CC1	inactive
C=CCN1C(=O)/C(=C/C(=O)OC)S/C1=N\NC(=O)c1ccccc1	inactive

Source: PubChem BioAssay AID493201 (National Center for Advancing Translational Sciences (NCATS), 2011)
